PubChem BioAssay (NCI)
This is part of a sample that, as a whole, favours compounds with a hit. Of some 79,000 tested, about 15% had one in any assay. Values without a mark were called inactive. Activity calls are given as the source filed them. Rule as the data show it: active = growth inhibition above about 70%; inactive = the rest.

Columns and labels:
[1] = NCI Yeast Anticancer Drug Screen. Data for the rad50 strain (AID 155);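 also: 0% = growth of vehicle-only cultures of the same strain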; conditions: S. cerevisiae rad50 strain growth inhibition, hits give high values
In short: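 Relative growth inhibition (compound vs vehicle) was measured in yeast with a defined repair-gene alteration.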

[2] = NCI Yeast Anticancer Drug Screen. Data for the mec2-1 strain (AID 157); conditions: S. cerevisiae mec2-1 strain, hits give high values
In short: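 Each compound was tested on mec2-1 yeast, a strain altered in DNA damage repair or cell cycle control. Growth inhibition is reported relative to vehicle.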

[3] = NCI Yeast Anticancer Drug Screen. Data for the sgs1 mgt1 strain (AID 161);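 also: 0% = growth of cultures given vehicle only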; conditions: S. cerevisiae sgs1 mgt1 strain, hits give high values
In short: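 Inhibition of yeast growth, normalised to vehicle-treated controls, is reported for a strain bearing genetic alterations in DNA damage repair.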

[4] = NCI Yeast Anticancer Drug Screen. Data for the cln2 rad14 strain (AID 165);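 also: 0% = growth equal to vehicle treated cultures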; conditions: S. cerevisiae cln2 rad14 strain, hits give high values
In short: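 Test compounds were added to cln2 rad14 yeast cultures; inhibition of growth was then determined by comparison with vehicle treatment.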

[5] = NCI Yeast Anticancer Drug Screen. Data for the bub3 strain (AID 167); conditions: S. cerevisiae bub3 mutant strain, hits give high values
In short: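 Screening used yeast with an engineered genetic alteration affecting cell cycle control. Compound-exposed cultures were compared with vehicle cultures, and reduced growth was taken as inhibition.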

[6] = NCI Yeast Anticancer Drug Screen. Data for the mlh1 rad18 strain (AID 175); conditions: S. cerevisiae mlh1 rad18 strain growth inhibition, hits give high values
In short: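 Inhibition values reflect reduced growth of mutant yeast versus vehicle-treated controls following compound exposure; the mutations affect DNA damage repair.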

[7] = at 5.0 µM (retest, dose inferred, filed as 0.5)
[8] = at 50.0 µM (retest, dose inferred, filed as 5.0)

SMILES | growth inhibition [1, 7] | growth inhibition [1, 8] | growth inhibition ([1]; at 50.0 µM) | growth inhibition [2, 7] | growth inhibition [2, 8] | growth inhibition ([2]; at 50.0 µM) | growth inhibition [3, 7] | growth inhibition [3, 8] | growth inhibition ([3]; at 50.0 µM) | growth inhibition [4, 7] | growth inhibition [4, 8] | growth inhibition ([4]; at 50.0 µM) | growth inhibition [5, 7] | growth inhibition [5, 8] | growth inhibition ([5]; at 50.0 µM) | growth inhibition [6, 7] | growth inhibition [6, 8] | growth inhibition ([6]; at 50.0 µM)
CN1COc2c(Cl)cc(Cl)cc2C1 | -3% | 85% (active) | 76.2% (active) | -2% | 45% | 57.2% | 0% | 91% (active) | -5.15% | -3% | 46% | -4% | -4% | 75% (active) | 45.5% | -1% | 86% (active) | 42.5%
COc1ccc(SC2=C(N(C)C)C(=O)c3ccccc3C2=O)cc1 | 2% | 85% (active) | 88.2% (active) | -19% | 79% (active) | 19.8% | 2% | 92% (active) | 63.2% | 54% | 79% (active) | 22.8% | -10% | -46% | 60% | 11% | 88% (active) | 84.5% (active)
CC(C)(C)c1ccc2c(c1)CNCCNCc1cc(C(C)(C)C)ccc1OCC1(CO2)COc2ccc(C(C)(C)C)cc2CNCCNCc2cc(C(C)(C)C)ccc2OC1 | 99% (active) | 92% (active) | 89% (active) | 99% (active) | 94% (active) | 90% (active) | 99% (active) | 92% (active) | 92.2% (active) | 99% (active) | 92% (active) | 89.5% (active) | 98% (active) | 91% (active) | 89% (active) | 98% (active) | 92% (active) | 88.2% (active)
Cc1ccccc1NC(=O)C(=O)C(C#N)c1c(Cl)cccc1Cl (configuration not stated) | -13% | 15% | -15.6% | 6% | 11% | 17.1% | -2% | 2% | 25.6% | 0% | 10% | -12.1% | -3% | 25% | 14.7% | 2% | 3% | 25.9%
c1ccc2c(CCc3ccncc3)cccc2c1 | 4% | 74% (active) | 95.4% (active) | 2% | 60% | 95.5% (active) | 1% | 60% | 96% (active) | 3% | 53% | 88.5% (active) | 10% | 81% (active) | 94.1% (active) | 0% | 71% (active) | 92.5% (active)
CCOC(=O)C(=N\Nc1c(C)cccc1C)/C(C)=N\NC(N)=S | -17% | 15% | 64.7% | -7% | 25% | 32.6% | 7% | 45% | 58.2% | -13% | -9% | 54.8% | -3% | 4% | 51.5% | 11% | 42% | 69.2%
C=CC(=C)OC | 0% | 14% | 10.4% | -8% | 0% | 20.3% | -2% | 1% | 19.1% | 1% | 8% | 69.9% | 2% | -2% | 39% | 2% | 4% | 7.5%
O=C(O)c1ccc2c(Br)ccc3c2c1CC3 | 13% | 8% | 77.3% (active) | -13% | 25% | 56.1% | -6% | 16% | 73.5% (active) | -8% | -1% | 18.1% | -2% | 20% | 8.05% | 34% | 35% | 68.6%
O=Nc1c(O)c2ccccc2c2ccc([N+](=O)[O-])cc12 | 21% | 64% | 69.8% | 48% | 95% (active) | 84.8% (active) | 35% | 87% (active) | 91.7% (active) | 12% | 52% | 42.9% | 20% | 65% | 85.2% (active) | 37% | 90% (active) | 88% (active)
